For some of these results: Potency and affinity values are given separately. Active and inactive are the calls of the source.

The conditions of the first experiment: Ebola virus entry reporter assay, green channel fluorescence.
On to `CN(C)CCC[C@@]1(c2ccc(F)cc2)OCc2cc(C#N)ccc21`, for which the compound was called inactive.

In the case of `COC(=O)C1=C(C)NC(C)=C(C(=O)OCCN(C)Cc2ccccc2)C1c1cccc([N+](=O)[O-])c1` (stereo unspecified), the compound was called inactive.

For the compound `COC(=O)[C@H]1[C@H]2C[C@@H]3c4[nH]c5cc(OC)ccc5c4CCN3C[C@H]2C[C@@H](OC(=O)c2cc(OC)c(OC)c(OC)c2)[C@@H]1OC`, the outcome was inactive.

As to `Cc1nc(Nc2ncc(C(=O)Nc3c(C)cccc3Cl)s2)cc(N2CCN(CCO)CC2)n1`, the call was inactive.

Turning to `CC12CC3CC(C)(C1)CC(N)(C3)C2`, the call was inactive.

On to `CCN(CC)CCN1C(=O)CN=C(c2ccccc2F)c2cc(Cl)ccc21`, for which the compound was classed as inactive.

For the compound `CN1CCC(=C2c3ccccc3C=Cc3ccccc32)CC1`, the compound was classed as inactive.

`Cc1c(O)cccc1C(=O)N[C@@H](CSc1ccccc1)[C@H](O)CN1C[C@H]2CCCC[C@H]2C[C@H]1C(=O)NC(C)(C)C`: the result was inactive.

Take `CN1CCc2cccc3c2[C@H]1Cc1ccc(O)c(O)c1-3`: the compound was called inactive.

For the next experiment the following is noted: Ebola virus entry cell assay, ratio channel.
Take `CN(C)CCC[C@@]1(c2ccc(F)cc2)OCc2cc(C#N)ccc21`: the result was inactive.

`COC(=O)C1=C(C)NC(C)=C(C(=O)OCCN(C)Cc2ccccc2)C1c1cccc([N+](=O)[O-])c1` (stereo unspecified): the concentration at half-maximal activity (AC50) is 28.2 µM (active).

Turning to `CNCC[C@@H](Oc1ccccc1C)c1ccccc1`, the AC50 is 17.8 µM (active).

As for `C[C@@H](O[C@H]1OCCN(Cc2n[nH]c(=O)[nH]2)[C@H]1c1ccc(F)cc1)c1cc(C(F)(F)F)cc(C(F)(F)F)c1`, the result was inactive.

Consider `CCOC(=O)N1CCC(=C2c3ccc(Cl)cc3CCc3cccnc32)CC1`, for which the result was inactive.

In the case of `CCc1nn(CCCN2CCN(c3cccc(Cl)c3)CC2)c(=O)n1CCOc1ccccc1`, the AC50 is 22.4 µM (active).

In the case of `CCCCc1oc2ccc(NS(C)(=O)=O)cc2c1C(=O)c1ccc(OCCCN(CCCC)CCCC)cc1`, the AC50 was 3.16 µM (active).

Turning to `CCCN(CCc1cccs1)[C@H]1CCc2c(O)cccc2C1`, the AC50 was 15.8 µM (active).

`COC(=O)[C@H]1[C@H]2C[C@@H]3c4[nH]c5cc(OC)ccc5c4CCN3C[C@H]2C[C@@H](OC(=O)c2cc(OC)c(OC)c(OC)c2)[C@@H]1OC`: the result was inactive.

On to `CC[C@]1(O)C[C@@H]2CN(CCc3c([nH]c4ccccc34)[C@@](C(=O)OC)(c3cc4c(cc3OC)N(C)[C@H]3[C@@](O)(C(=O)OC)[C@H](OC(C)=O)[C@]5(CC)C=CCN6CC[C@]43[C@@H]65)C2)C1`, for which the AC50 is 0.01 µM (active).

On to `OCCN(CCO)c1nc(N2CCCCC2)c2nc(N(CCO)CCO)nc(N3CCCCC3)c2n1`, for which the result was inactive.

As to `CN1CCC[C@@H]1CCO[C@](C)(c1ccccc1)c1ccc(Cl)cc1`, the AC50 is 3.16 µM (active).

On to `CNCCCN1c2ccccc2CCc2ccccc21`, for which the AC50 is 15.8 µM (active).

As for `Cc1ccccc1C(OCCN(C)C)c1ccccc1` (stereo unspecified), the half-maximal activity concentration (AC50) was 8.91 µM (active).

With `CNCC[C@H](Oc1cccc2ccccc12)c1cccs1`, the AC50 is 10 µM (active).

Turning to `CNCCCC1c2ccccc2C=Cc2ccccc21`, the AC50 was 8.91 µM (active).

`CSc1ccc2c(c1)N(CCC1CCCCN1C)c1ccccc1S2` (stereo unspecified): the AC50 was 6.31 µM (active).

For `CN(C)c1cc(NC(=O)CNC(C)(C)C)c(O)c2c1C[C@@H]1C[C@H]3[C@H](N(C)C)C(=O)C(C(N)=O)=C(O)[C@@]3(O)C(=O)C1=C2O`, the result was inactive.

As to `CN(C)CCC=C1c2ccccc2C=Cc2ccccc21`, the concentration at half-maximal activity (AC50) is 12.6 µM (active).

With `Cc1nc(Nc2ncc(C(=O)Nc3c(C)cccc3Cl)s2)cc(N2CCN(CCO)CC2)n1`, the AC50 was 28.2 µM (active).

For `COc1ccc([C@@H]2Sc3ccccc3N(CCN(C)C)C(=O)[C@@H]2OC(C)=O)cc1`, the result was inactive.

Regarding `CN(C)CCCN1c2ccccc2CCc2ccc(Cl)cc21`, the AC50 was 6.31 µM (active).

For `CC12CC3CC(C)(C1)CC(N)(C3)C2`, the result was inactive.

`CCN(CC)CCN1C(=O)CN=C(c2ccccc2F)c2cc(Cl)ccc21`: the outcome was inactive.

Consider `CN1CCC(=C2c3ccccc3C=Cc3ccccc32)CC1`, for which the half-maximal activity concentration (AC50) is 14.1 µM (active).

`COC(=O)C1=C(C)NC(C)=C(C(=O)OCC(C)C)C1c1ccccc1[N+](=O)[O-]` (stereo unspecified): the result was inactive.

For `COc1cc(NCc2ccc3nc(N)nc(N)c3c2C)cc(OC)c1OC`, the result was inactive.

On to `C[C@@H](NCCCc1cccc(C(F)(F)F)c1)c1cccc2ccccc12`, for which the AC50 is 12.6 µM (active).

Consider `O=C1c2c(O)ccc(O)c2C(=O)c2c(NCCNCCO)ccc(NCCNCCO)c21`, for which the AC50 was 5.01 µM (active).

As to `CN(C)CCCN1c2ccccc2Sc2ccc(Cl)cc21`, the AC50 is 10 µM (active).

`Cc1c(O)cccc1C(=O)N[C@@H](CSc1ccccc1)[C@H](O)CN1C[C@H]2CCCC[C@H]2C[C@H]1C(=O)NC(C)(C)C`: the result was inactive.

As for `O[C@@H](c1cc(C(F)(F)F)nc2c(C(F)(F)F)cccc12)[C@H]1CCCCN1`, the AC50 was 5.62 µM (active).

On to `OCCN1CCN(CCCN2c3ccccc3Sc3ccc(C(F)(F)F)cc32)CC1`, for which the AC50 was 8.91 µM (active).

As to `CN1C[C@H]2c3ccccc3Oc3ccc(Cl)cc3[C@@H]2C1`, the AC50 was 17.8 µM (active).

Regarding `Fc1ccc([C@@H]2CCNC[C@H]2COc2ccc3c(c2)OCO3)cc1`, the concentration at half-maximal activity (AC50) was 5.01 µM (active).

Take `OCCN1CCN(CCCN2c3ccccc3Sc3ccc(Cl)cc32)CC1`: the AC50 is 5.62 µM (active).

Regarding `CN1CCc2cccc3c2[C@H]1Cc1ccc(O)c(O)c1-3`, the outcome was inactive.

Values taken from PubChem BioAssay (NCATS).
